Data reported in the supplement of paper PMC6555819.

Columns and labels:
Assay in all cases: PBM binding z-score (relative to random genomic background probes); higher = stronger binding; sequences stand for … in GC…GCGATTGACAGCGTAGAATGAAGG
[1] = tested on: RARb homodimer (NR concentration 270 nM)
Procedure, shortened: (§1)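 Each nuclear receptor dimer, without ligand, was incubated for 1 h on custom Agilent 4×180K protein-binding microarrays. Binding was detected with antibodies against each partner (one per run), and scanned fluorescence was regression-normalized. The binding z-scores are referenced to random human genomic background probes.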

[2] = tested on: RARg:RXRa (NR concentration 270 nM, RXRa partner concentration 90 nM)
Procedure, shortened: as §1

[3] = tested on: RARg homodimer (NR concentration 270 nM)
Procedure, shortened: as §1

[4] = tested on: RXRa DBDmut IVT, anti-RXR (DBD mutation: RXRa K156A/R161A, NR concentration 90 nM)
Procedure, shortened: as §1

[5] = tested on: RXRa homodimer (NR concentration 180 nM)
Procedure, shortened: as §1

[6] = tested on: THRa:RXRa (NR concentration 90 nM, RXRa partner concentration 90 nM)
Procedure, shortened: as §1

[7] = tested on: THRa homodimer (NR concentration 90 nM)
Procedure, shortened: as §1

[8] = tested on: VDR:RXRa (NR concentration 270 nM, RXRa partner concentration 90 nM)
Procedure, shortened: as §1

[9] = tested on: VDR homodimer (NR concentration 270 nM)
Procedure, shortened: as §1

Sequence | PBM binding z-score [1] | PBM binding z-score [2] | PBM binding z-score [3] | PBM binding z-score [4] | PBM binding z-score [5] | PBM binding z-score [6] | PBM binding z-score [7] | PBM binding z-score [8] | PBM binding z-score [9]
ACGAGCAGGCCAAGTTTGGGTCACTCAAACAAAG | 2.28 | 2.29 | 1.45 | -0.315 | 0.708 | 2.59 | 1.04 | 0.614 | 0.234
CGTCCTAGGTCAGAGAGGTCAGTGAATGCCGAGT | 4.71 | 5.31 | 5.94 | 1.92 | 4.49 | 3.77 | 1.92 | 6.8 | 3.9
GCTATTAGTTGAAAGCGCAACCGAATGATTCTCG | -0.696 | -0.258 | -0.0474 | 0.445 | -0.166 | -0.508 | -0.515 | -0.272 | -0.738
CGTCCAAGGTCAGGGTCAGTGAAAGAGACTCGAA | 4.57 | 5.67 | 6.48 | 2.75 | 5.14 | 3.9 | 2.66 | 3.92 | 2.19
TCTGCTAAGTCAGTTGGTCAGCTAACGAGCTGCC | -0.3 | -0.611 | -0.521 | -0.0698 | -0.61 | -0.628 | -0.977 | -0.514 | -0.941
ATCTCTAGGTAAAAGGTCAGTGAATCCCGAGGAT | 4.43 | 4.54 | 4.74 | 0.227 | 4.83 | 3.34 | 0.855 | 2.51 | 0.867
ACTATTAGTTGACTTAGGGCGACCGATACGACGC | 0.553 | 0.564 | 0.841 | 1.02 | 0.421 | 1.12 | 0.262 | 0.175 | 0.166
CGGACTGGGGCATAAGGTTACCATAAGCCAGCCC | 1.94 | 1.83 | 1.21 | -0.836 | 1.29 | 2.18 | 1.39 | 0.33 | -0.454
TCGAGTAGGTTAGTCAGGGCATTCAGCCAACATA | 0.896 | -0.14 | 0.189 | 0.358 | -0.156 | 1.1 | 0.314 | 2.59 | 0.685
TCTGCTAGGTCAACGATGGTCACCTAATCTGCTA | 3.63 | 4.17 | 4.77 | 1.06 | 2.69 | 3.58 | 1.37 | 2.19 | 0.156
TCGAGTAGGTCACCAATGGGGCATTCAGCTTTCT | 3.59 | 5.11 | 4.61 | 0.972 | 3.44 | 2.42 | -0.0324 | 2.62 | 0.0095
CATTACGGGTCACTGACAGGTTATAGCATTTGGA | 3.58 | 5.97 | 4.78 | 2.24 | 5.7 | 3.2 | 0.716 | 4 | 1.4
TATCCTAGGTCATTCAGGGGCCAGTATAGAAAGC | 3.68 | 6.44 | 4.99 | 2.55 | 3.59 | 3.76 | 1.57 | 3.57 | 2.01
CGTCCAAGGTAATAGGAGGTCAGTGAAGACAGAT | 2.88 | 2.11 | 2.21 | 0.17 | 1.8 | 3.94 | 1.27 | 2.56 | 1.2
GCTTACGGCTCAAAGGTTATAGCATGAATAGAAT | 1.05 | 1.29 | 0.586 | 0.213 | 1.93 | 1.21 | -0.314 | 0.88 | -0.204
AGTCAAAGTTCAGGCCGAGGTAACGTAAAGCACG | 3.34 | 5.07 | 4.99 | 3.1 | 2.85 | 3.78 | 1.3 | 3.01 | 2.53
TATACAGGGCCAAAGGCCAGAGTACGAATGTCGA | 1.12 | 1.16 | 1.47 | -0.775 | 0.74 | -0.149 | -0.814 | 0.13 | 0.291
ATATGTAGGTTAGCTGGGGTCTTTCAGACTAGGC | 0.902 | 0.713 | 0.709 | 0.448 | 0.914 | 3.67 | 0.871 | 1.28 | 0.329
CAAACTAGGTCACGAAAGGCCAAAGTCGAATGAC | 4.29 | 5.29 | 5.81 | 2.01 | 3.94 | 4.33 | 1.52 | 4.15 | 1
CTCGAAAGGTCGTGCTCAGGTGAGGATACCAAAC | 2.88 | 5.12 | 3.74 | 2.24 | 4.62 | 4.22 | 2.06 | 3.3 | 0.965
GCTGCTAGGTCAGGTTGCTCAGCTAACGGGTACG | 2.14 | 2.32 | 2.99 | 0.623 | 0.855 | 1.49 | 0.194 | 0.0611 | 0.297
TGAATGAGGTTATAAGAGCAGGGAACGTTGCAAA | 0.269 | 1.47 | 0.87 | 0.547 | 1.87 | 1.66 | 0.0456 | 0.901 | 0.451
GCAGACAGGGGAAACGCAGGTAACTCAGGGTGGC | -0.497 | -0.368 | -0.487 | -0.47 | -0.164 | 0.986 | -0.308 | -0.768 | -0.688
TCTGCTAGGTCAGTTGGTCAGCTCACGAGCTGCC | 2.45 | 2.61 | 3.31 | 0.58 | 1.15 | 1.38 | 0.196 | 0.484 | -0.78

Sequence | PBM binding z-score [1] | PBM binding z-score [2] | PBM binding z-score [3] | PBM binding z-score [4] | PBM binding z-score [5] | PBM binding z-score [6] | PBM binding z-score [7] | PBM binding z-score [8] | PBM binding z-score [9]
GCTGCTAGCTCAGGTTGGTCAGCTAACGGGTACG | -0.467 | -0.618 | -0.751 | -0.375 | -1.02 | -0.615 | -0.751 | -0.71 | -0.32
AGAATGAGGTTAAGATCAGGAAAACAGAATACAT | 0.79 | 2 | 1.73 | 0.917 | 2.65 | 2.28 | 0.529 | 1.24 | 0.435
TTTTGTAGATCAGCAGGTTAAGAAAGCTGGCCAA | 0.145 | -0.111 | -0.252 | -0.708 | 0.104 | 0.144 | -0.308 | 0.0929 | -0.168
GCTGGTTGGTCAGTAAAAGGTCACACACCGGTCG | 5.18 | 5.81 | 5.42 | 0.18 | 5.73 | 3.5 | 2.21 | 4.02 | 2.29
CTTACTGGGCCATCAGGTCATTGATATCAACGTT | 2.78 | 2.32 | 2.54 | 0.956 | 1.33 | 3.24 | 3.08 | 1.91 | 1.94
GCTGCTAGGTCAACTGATGGTTAGCTAAAGCTCG | 3.25 | 4.51 | 5.52 | 1.85 | 2.81 | 2.94 | 0.862 | 1.39 | -0.316
AGAATGAGGTTATTAAGATCAAGGAATTGCGGTC | 0.762 | 1.21 | 0.86 | 2.05 | 1.86 | 2.13 | 0.766 | 3.11 | 1.61
TCTGCTAGGTCTACGATGGTCAGCTAATCTGCTA | -0.552 | -0.506 | -0.409 | 0.00299 | -0.775 | -1.43 | -1.26 | -0.625 | -1.28
CCTGCTCGGTCATGGTCAGCTAATCTACAGTATG | 1.93 | 1.91 | 2.66 | 0.361 | 0.252 | 0.067 | -0.311 | -0.315 | -0.527
TCAGACAGGTGAAGGTAACTCGGGTACGCAGTCG | 1.04 | 0.783 | 0.664 | 1.16 | 1.23 | 1.66 | 0.72 | 1.45 | 0.873
CTACCAAGGTGAACACGGTCGTTGATTACTATTC | 1.24 | 0.852 | 0.843 | 0.773 | 0.777 | 2.07 | 0.961 | 3.01 | 0.015
TGTAAAAGTTCAAAGGTAACGTAAGTATCCACAC | 3.5 | 5.35 | 5.12 | 4.06 | 6.28 | 3.53 | 0.192 | 4.65 | 2.83
GCTGCTAGGTCAGGTTGGTCAGTTAACGGGTACG | 2.75 | 2.59 | 3.38 | 0.795 | 1.02 | 2.03 | 1.2 | 1.02 | 0.71
ATATGTAGGTTATCGGGTCATTCACTTTGCGCAT | 3.14 | 3.43 | 2.55 | 1.88 | 3.56 | 3.39 | 2.94 | 3.73 | 3.12
TAGCCTAGGGCATTGGGCCAGTATAGTACGCATC | 0.542 | 0.434 | 1.21 | -0.706 | 0.0585 | -0.328 | -0.611 | -0.414 | -0.306
GCATATAGGTACTACAAGGTGAAAGTCCGATTGT | 0.507 | 0.382 | 0.475 | 0.291 | 0.615 | 3.49 | 0.882 | 0.143 | 0.179
TCGAGTAGGTTAGTCGGGGCAATCAGCCAACATA | 0.889 | 0.0718 | 0.25 | 0.255 | 0.0944 | 2.38 | -0.198 | 1.05 | -0.417
AGTCAAAGTTCAGGGCGAGGTAACGTAAAGCACG | 3.56 | 5.13 | 4.99 | 2.95 | 3.15 | 3.64 | 1.28 | 3.27 | 2.15
CGTTCAAGGTCAGCAGGTCAGTGAAAGCGACGTG | 5.45 | 6.75 | 7.14 | 3.31 | 5.46 | 4.18 | 3.13 | 4.25 | 2.25
ACTATTATTTGACTTAGGGCAACCGATACGACGC | 1.2 | 1.18 | 1.35 | 1.24 | 0.818 | 1.18 | 1.52 | 0.993 | 1.41
ACAGACAGGTGATGAAGGTAACGCAGGCTATCAT | 0.353 | 0.208 | 0.319 | -0.195 | 0.253 | 0.435 | -0.159 | -0.0633 | -0.267
AGAATGAGGATATACGTAGATCAGGGAAGAAAGT | -0.46 | 0.0404 | 0.424 | -0.474 | -0.0531 | 0.415 | -0.039 | -0.427 | -0.0995
GCTCGGAGGACAAGGTCAGTGCTTTGTCCGTAGA | 3.23 | 2.82 | 3.65 | 0.477 | 1.29 | 2.77 | 1.49 | 1.19 | 0.406
TTAGACAGGTGAAGGTAACTCAGGTACGCAGTCG | 0.861 | 0.559 | 0.81 | -0.329 | 0.753 | 1.48 | 0.377 | 0.618 | 0.53
